33 compounds from PubChem BioAssay AID2289 (National Center for Advancing Translational Sciences (NCATS), 2010) can be followed below.

Molecules are shown by their SMILES. About 3,300 (0.97%) of roughly 340,000 compounds were called active. Roughly 9% stayed inconclusive and do not appear here. The call rests on the fitted dose curve; in most records, active means well fitted inhibition curve with a large enough effect; inconclusive means small, poorly fitted or top-dose-only effect, or effect the other way; inactive means flat fitted curve, though single readings scatter. This is one part of the list.
Potency means the concentration at half of the fitted maximal effect.

The experiment can be described thus: qHTS Assay for Modulators of miRNAs and/or Inhibitors of miR-21. Further: nearly all actives have a fitted effect of over 55% in size. Particulars: HeLa miR-21-FLuc reporter, luciferase luminescence, 48 h; actives lower the signal. In a few lines:
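Compounds were titrated across several concentrations (up to approximately 40 uM) and incubated 48 hours with HeLa miR-21-FLuc reporter cells (miR-21 target sequence downstream of FLuc, endogenous miR-21). Readout was firefly luciferase luminescence after lytic detection reagent.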
On the technique in general: qHTS replaces the single test concentration by a dilution series.
Consider `O=C(NCc1ccco1)c1cc(-c2cccs2)on1`, for which the Potency is 5.85 µM (active). `CCC(C)c1ccc(OCc2ccc(C(=O)O)o2)cc1` (stereo not drawn): the Potency is 0.233 µM (active).

Turning to `Cc1cccc(NC(=S)NNC(=O)c2ccccc2Br)c1`, the Potency was 2.07 µM (active). To `COc1cccc2oc3ccc(C#CC4(N)CCCCC4)cc3c(=O)c12` belongs 7.36 µM (active). To `Cc1cc(C)n2nc(SCC3COc4ccccc4O3)nc2n1` (stereo not drawn) belongs 16.5 µM (active). As to `CCc1ccccc1NC(=O)CSc1nc(C)c(C(=O)Nc2ccccc2)c(-c2ccc(Cl)cc2)c1C#N`, the Potency was 23.3 µM (active). To `O=C(Nc1ccc2oc(-c3ccccc3)nc2c1)c1ccccc1F` belongs 1.31 µM (active); to `O=C1C=C(N2CCCCCC2)C(=O)N1c1ccc(Cl)cc1`, 5.21 µM (active); to `Cc1ccccc1OCCNC(=O)c1ccc2ccccc2n1`, 5.21 µM (active). Then `Cc1ccc(C(=O)Cn2cnc3ccccc3c2=O)cc1`, with 5.85 µM (active). As to `CN1CCc2c(sc(/N=C/c3cc(Cl)ccc3O)c2C#N)C1`, the Potency was 6.56 µM (active). As to `COc1ccc(NC(=O)CCSc2ccc(F)cc2)cc1`, the Potency was 7.36 µM (active). To `COc1cccc(COc2ccc3c(C)cc(=O)oc3c2)c1` belongs 2.07 µM (active); to `CCCCSc1nc2ccccc2[nH]1`, 13.1 µM (active); to `Nc1c(-c2nc(-c3cccs3)no2)nnn1-c1cccc(F)c1`, 0.208 µM (active). To `Cc1cccc(NC(=O)c2cc(-c3cc(C)c(C)cc3O)n[nH]2)c1` belongs 0.736 µM (active); to `Brc1ccc2oc(-c3ccn[nH]3)cc2c1`, 2.93 µM (active); to `Nc1cccc2c1C(=O)N(CCOc1ccc(F)cc1)C2=O`, 0.826 µM (active). Regarding `Cc1ccc(NC(=O)COc2ccc(Br)cc2C)cc1`, the Potency was 9.27 µM (active). For the compound `CCC(C)(C)C1CCc2[nH]nc(C(=O)N/N=C(\C)c3ccco3)c2C1` (stereo not drawn), the Potency is 2.61 µM (active). For `CCS(=O)(=O)N1Cc2ccccc2CC1C(=O)Nc1nc(C)cs1` (stereo not drawn), the Potency was 10.4 µM (active). Then `O=C(O)c1cc(N/N=C/C=C/c2ccccc2)ccc1Cl`, with 0.826 µM (active); and `Cc1[nH]c2ccccc2c1C(=O)CSC(=S)N1CCCCC1`, with 3.29 µM (active); and `N/C(=N\OC(=O)COc1ccc(Br)cc1Cl)c1ccccn1`, with 0.117 µM (active). Then `COc1ccc2c(c1)CC/C(=C/c1ccco1)C2=O`, with 1.85 µM (active). To `Cn1c(=O)n(CCOc2ccccc2Cl)c2ccccc21` belongs 7.36 µM (active); to `Brc1c(CSc2nnc(-c3ccco3)o2)nc2ccccn12`, 11.7 µM (active).

Consider `Cc1cc(O)c(-c2cc(C(=O)Nc3cccnc3)[nH]n2)cc1C`, for which the Potency was 0.414 µM (active). Then `CCN(CC)CCn1c2ccccc2c2nc3ccc([N+](=O)[O-])cc3cc21`, with 14.7 µM (active); and `Cc1ccc(-c2nnc(NC(=O)c3ccco3)s2)cc1`, with 1.47 µM (active). With `Clc1ccc(-c2csc(N3CCOCC3)n2)cc1`, the Potency was 3.29 µM (active). Turning to `O=C(c1ccc(-c2ccc(Cl)cc2Cl)o1)N1CCOCC1`, the Potency is 7.36 µM (active). To `Cc1nnc(NC(=O)c2cc3ccccc3o2)s1` belongs 8.26 µM (active).
